# LGR2 antag = inhibitors of bursicon-induced LGR2 CRE-luciferase signal, primary screen, cell-based, HEK293, CRE-luciferase reporter, bursicon stimulation; AID 720647, 2013; actives 0.35% (n = 380,000); bursicon-stimulated, 4 h; inhibition, % at 9.99 µM;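 active = drop in luminescence signal, shown as inhibition above about 50% in the replicate tests, limit read from the data, passing the limit was not always enough; inconclusive = probably only some replicates passing the limit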;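 also: agonist challenge used bursicon conditioned medium at about half maximal strength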
# EBV LMP1 NFkB = EBV LMP1-driven NF-kappaB luciferase reporter inhibitors, primary screen, cell-based, luminescence, single point. LMP1-induced NF-kappaB luciferase reporter cells. inhibition, % at 12.5 µM. actives 0.69% (n = 350,000). AID 504558, 2011; in the data active = inhibition above about 41%; inconclusive = no clear call, values can overlap the other calls;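 also: 0% = neutral control wells and 100% = reference inhibitor control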
# Shn3 3UTR inh = reduction of Shn3 3'UTR firefly luciferase signal, primary screen, Schnurri-3 inhibitor project, cell-based, Clone20 osteoblasts, set 2; AID 588674, 2011; Clone20 osteoblast Shn3 3'UTR firefly luciferase, 24 h; actives 0.52% (n = 360,000); inhibition, % at 12.5 µM;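 active = mean inhibition of at least 75% with every replicate also reaching 75%; inconclusive = mean inhibition at least 75% but some replicate below; inactive = mean inhibition below 75%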;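 also: 0% = median of neutral control wells and 100% = pilot-screen positive control compound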
# PAX8 reporter = inhibitors of PAX8-driven TPO luciferase reporter, primary screen, RMG-I cells, single concentration | actives 1.2% (n = 360,000) | AID 652154, 2013 | inhibition, % at 12.6 µM | SteadyGlo, 24 h;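 active = mean replicate inhibition at least 60% with every replicate also reaching 60%; inconclusive = only one of the two criteria is met; inactive = mean below 60% and not all replicates reaching 60%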;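 also: luciferase light reporting Pax8 driven TPO promoter activity; plate controls were median of neutral control wells for no effect and mitoxantrone controls for full effect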
# MITF TRPM1 inh = inhibitors of MITF-dependent TRPM1 promoter reporter, primary screen, cell-based, SK-MEL-5, single point, luciferase; SK-MEL-5 TRPM1 promoter luciferase, 24 h; inhibition, % at 12.5 µM; actives 0.83% (n = 330,000); AID 488899, 2010;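 active = mean inhibition across replicates of 60% or more, whatever share of single replicates reaches that level; inconclusive = some that reach 60%, reason not given; inactive = mean inhibition across replicates below 60%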
# EWS-Fli block = EWS/Fli-driven NR0B1 reporter inhibitors, primary screen, A673 cells, NR0B1 luciferase, luminescence, MLPCN library; viability-normalised; inhibition, % at 12.6 µM; actives 0.67% (n = 350,000); AID 651661, 2012;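 active = mean inhibition of at least 50% after viability correction, with every replicate also passing that limit; inconclusive = mean reaches 50% but only one of two replicates passes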;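 also: firefly luciferase signal divided by Alamar Blue viability fluorescence both relative to DMSO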
# Numbers without * were called inactive; ? = inconclusive; . = no result given; ! = not confirmed by another sample. This is a sample that favours compounds with a hit; in the whole collection about 2.2% have one here.
SMILES,LGR2 antag,EBV LMP1 NFkB,Shn3 3UTR inh,PAX8 reporter,MITF TRPM1 inh,EWS-Fli block
O=C1C(=O)N(c2nccs2)C(c2ccccc2F)/C1=C(\O)c1ccc2c(c1)OCCO2 (configuration not stated),22,16,8,54,15,-3
Nc1cccnc1S(=O)(=O)c1cccc(C(F)(F)F)c1,1,-2,7,23,0,8
CC(NNC(=S)N1CCCCCC1)c1ccc2ccccc2n1 (configuration not stated),1,.,45,81*,.,3
CCCCCCOc1ccc(/C(N)=N/O)cc1,.,-30,-49,.,-39,.
COc1ccc(C(=O)N/N=C/c2ccc(OC(=O)c3cccs3)cc2)cc1,-3,-6,-19,101*,-11,-3
N#C[C@@H]1[C@@H](c2ccc(C#Cc3ccccc3F)cc2)[C@H](CO)N1C(=O)C1CCCCC1,-14,.,.,81*,.,3
Nc1nc(N)c2cc(S(=O)(=O)c3cccc(C(F)(F)F)c3)ccc2n1,-24,2,85*,29,.,15
Cc1ccc(-n2nnc3c(=O)n(CC(=O)NCc4ccco4)cnc32)cc1,-1,-2,-21,14,.,-2
O=C(Nc1nc2ccccc2[nH]1)c1ccccc1F,.,77*,80,.,87*,.
O=C(NCc1ccc(F)cc1)C1(c2cccs2)CCOCC1,-9,2,-6,123*,0,-1
COc1ccc2c3c([nH]c2c1)[C@H](CO)N(C(=O)c1ccccn1)CC31CCN(C(=O)C2CCC2)CC1,13,.,.,-17,.,-12
CCCC#Cc1cnc2c(c1)C(=O)N([C@H](C)CO)C[C@@H](C)[C@H](CN(C)C)O2,-8,.,.,.,.,-11
Cc1c(C(C)C)c(=O)n(-c2ccc(S(=O)(=O)NCc3ccccc3)cc2)n1C,36,13,83*,16,22,27
CO[C@H]1CN(C)C(=O)c2cc(NC(=O)Nc3c(C)noc3C)ccc2OC[C@H](C)N(CCC(F)(F)F)C[C@@H]1C,9,.,.,.,.,1
COc1ccc(C(C(=O)NC2CCCCC2)N(C(=O)CCl)c2ccc(Cl)cc2)cc1 (configuration not stated),.,17,94*,.,79*,.
COc1ccc(NC(=O)Cn2nnc(C(=O)NCc3ccccc3)c2N)c(OC)c1,12,64*,4,30,-3,2
C[C@@H](NC(=O)C[C@H]1CC[C@@H](NC(=O)C2CCOCC2)[C@H](CO)O1)c1ccccc1,-5,.,.,2,.,-2
COc1ccc([Si](C)(C)[C@@H]2[C@@H](CCn3cc([C@H](O)c4ccccc4)nn3)O[C@]3(C(=O)N(c4ccccc4)c4ccccc43)[C@H]2C)cc1,.,.,.,21,.,-3
CCCN1C[C@@H](C)[C@H](OC)CN(C)C(=O)c2cc(NS(=O)(=O)CC)ccc2OC[C@@H]1C,0,.,.,.,.,2
N=c1c2c(-c3ccccc3)c(-c3ccccc3)n(Cc3ccco3)c2ncn1Cc1ccco1,.,-3,13,.,66*,.
C[C@H]1CN([C@@H](C)CO)C(=O)c2cc(NC(=O)CCN3CCOCC3)ccc2O[C@H]1CN(C)C(=O)NC1CCCCC1,-15,.,.,-3,.,-3
CCN(CC)c1ccc(N)cc1,.,?,?,.,86*,.
COc1ccc(Cn2nnnc2C(CC(C)C)N2CCN(c3ccccc3)CC2)cc1 (configuration not stated),10,8,25,.,1,.
COc1ccc2c3c([nH]c2c1)[C@@H](CO)N(C(=O)Nc1cccc(F)c1)CC31CCN(S(=O)(=O)c2cccc(C)c2)CC1,-3,.,.,96*,.,-6
CC(=O)Nc1ccc(S(=O)(=O)N(Cc2cccnc2)Cc2cc3ccccc3[nH]c2=O)cc1,-6,-6,-5,71*,4,.
SMILES,LGR2 antag,EBV LMP1 NFkB,Shn3 3UTR inh,PAX8 reporter,MITF TRPM1 inh,EWS-Fli block
Cc1cccc(NC(=O)c2ccc3c(c2)OCCO3)c1,?,9,-13,-1,-4,43
c1nc(NCc2ccc3c(c2)OCO3)c2cc(-c3ccc4c(c3)OCCO4)ccc2n1,6,-10,-23,49,6,9
C/C(=N\NC(=O)c1c(Cl)c(C)nn1C)c1ccc(NC(=O)C2CCC2)cc1,-8,-15,11,5,26,48
C[C@@H]1CN([C@H](C)CO)C(=O)Cc2cc(NC(=O)NC3CCCCC3)ccc2O[C@@H]1CN(C)Cc1ccc(-c2ccccc2)cc1,5,.,.,23,.,6
C/C=C/c1cccc(-c2nc(C(=O)NCc3ccc(OC)cc3)cc3c2[C@@H](CCO)N([S@](=O)C(C)(C)C)C3)c1,-31,.,.,16,.,-11
Cc1cc(C)n2c(Nc3ccc4c(c3)OCCO4)c(-c3cc4ccccc4o3)nc2n1,92*,.,.,-60,.,36
Cc1ccc(S(=O)(=O)CCSC(=N)N)cc1,17,-6,-19,69*,-1,11
O=C1C=CCCN1S(=O)(=O)/C=C/c1ccccc1,.,.,.,89*,.,62*
COc1cccc(S(=O)(=O)N2C[C@@H]3N[C@H](C2)C3c2ccc(/C=C/c3ccccc3)cc2)c1 (some centres not stated),18,.,.,92*!,.,-17
COc1ccc2cc3c(N)nn(C(=O)Cc4ccccc4OC)c3nc2c1,1,21,4,-10,27,5
CCN(CC)c1ccc(/C=C2\SC(=O)N(C(C)C)C2=O)o1,.,.,97*,.,.,.
O=C(NCc1nc2ccccc2[nH]1)C1=C[C@@H](c2ccc3c(c2)OCO3)C[C@@H](OCCCCO)O1,.,.,.,10,.,0
Cc1noc(C)c1NC(=O)NCC[C@@H]1CC[C@H](NC(=O)Nc2cccc(F)c2)[C@@H](CO)O1,0,.,.,2,.,6
Nc1nc(=S)[nH]c2c1C1(CCCCC1)Cc1ccccc1-2,-1,-13,90*,-9,10,3
CCN(CC)c1ccc(/C=N/NC(=O)c2nnn(-c3nonc3N)c2C(C)C)c(O)c1,24,64*,92*,85*,68*,.
C[C@@H]1CN([C@@H](C)CO)C(=O)c2cc(NS(=O)(=O)c3ccc(Cl)cc3)ccc2O[C@@H](C)CCCCO[C@@H]1CN(C)Cc1ccc2c(c1)OCO2,-22,.,.,71*,.,13
Cc1ccc(C(=O)N(C)CC(=O)Nc2ccc(Cl)c(C(F)(F)F)c2)cc1S(=O)(=O)N1CCCCC1,23,9,31,24,4,48
COC(=O)c1cc(C(=O)N2CCN(c3cccc(C)c3C)CC2)cc([N+](=O)[O-])c1,14,7,10,25,27,56*
O=S(=O)(c1ccc(-c2ccccc2)cc1)N1C[C@@H]2N[C@H](C1)C2c1ccc(-c2ccccc2)cc1 (some centres not stated),-16,.,.,3,.,-4
